The record followed here is PubChem BioAssay (EPA / NIEHS).

Each structure is given as a SMILES string. Several values for one entry are separate records, joined by “and”; a condition that tells them apart may be missing. Equal entries are not always repeated. Some compounds were tested as several samples or in several runs, with calls that do not always agree. Activity calls are given as the source filed them. The calls were made as follows: active = hit-call score of the fitted dose curve at least 0.9, where 1 is the maximum; inactive = score below 0.9.

Read-out in one experiment: Eotaxin 3, CCL26 (gene 10344)
Nature of the experiment: BSK_BF4T_Eotaxin3: BioMAP Diversity Plus: BF4T Assay for Eotaxin 3 Biomarker Activity (AID 2284258). Particulars: primary human bronchial epithelial cells with fibroblasts. As to the method: (§1) BSK_BF4T is a cell-based, multiplexed-readout assay that uses bronchial epithelial cells and dermal fibroblasts, a human vascular primary cell, with measurements taken at 24 hours after chemical dosing in a microplate: 96-well plate.BSK_BF4T_Eotaxin3 is an assay component measured in the BSK_BF4T assay. It measures Eotaxin-3 antibody related to regulation of gene expression using ELISA technology.Data from the assay component BSK_BF4T_Eotaxin3 was analyzed at the endpoint, BSK_BF4T_Eotaxin3, in the positive analysis fitting direction relative to DMSO as the negative control and baseline of activity. Using a type of binding reporter, gain or loss-of-signal activity can be used to understand protein changes. To generalize the intended target to other relatable targets, this assay endpoint is annotated to the 'cytokine' intended target family, where the subfamily is 'chemotactic factor'.
(§2) The levels of cell surface (or secreted, indicated by the prefix "s") biomarker endpoints were measured by ELISA. Overt cytotoxicity to cells in confluent adherent cultures (all systems other than the BT system) was assessed by measuring total protein levels using sulforhodamine B (SRB) staining in parallel cultures at the time of biomarker measurements, indicated as SRB endpoints. For proliferation assays for adherent cell types, individual cell types are cultured at sub-confluence and relative cell numbers quantified by SRB staining at time points optimized for each system (48 h: 3C and CASM3C systems; 72 h: BT and HDF3CGF systems; 96 h: SAg system). SRB was performed by staining cells with 0.1% SRB after fixation with 10% TCA and reading wells at 560 nm.Viability and proliferation of PBMC (T cells) was quantified by Alamar Blue reduction for the SAg and BT systems. […] Then, Alamar Blue (20 uL/well) (Invitrogen, Cat DAL1100) was added for 6 h, and the plates were read with a fluorescence microplate reader at 546/580 nm (excitation/emission). […] Plates were read after 6 h.
In the case of `O=C(O)C(F)(F)C(F)(F)C(F)(F)C(F)(F)C(F)(F)C(F)(F)F`, the result was inactive.
On the same count and under the same terms, to `O=C(O)CCC(F)(C(F)(F)F)C(F)(F)F` belongs “inactive”.
As for `O=C(O)C(F)(F)C(F)(F)C(F)(F)C(F)(F)C(F)(F)C(F)(F)C(F)(F)C(F)(F)C(F)(F)C(F)(F)F`, the AC50 is 3.14 µM (active) and 3.33 µM (active).

Read-out in a further experiment: Monocyte Chemoattractant Protein-1 (MCP1), CCL2 (gene 6347)
The experiment in a line: BSK_BF4T_MCP1: BioMAP Diversity Plus: BF4T Assay for Monocyte Chemoattractant Protein-1 (MCP1) Biomarker Activity (AID 2284259). Particulars: primary human bronchial epithelial cells with fibroblasts. The method, boiled down:
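Co-culture of bronchial epithelial cells and dermal fibroblasts dosed with chemical; MCP-1 measured by ELISA 24 h later. Activity fitted in positive direction versus DMSO; cytotoxicity checked by SRB staining in parallel cultures.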
As for `O=C(O)C(F)(F)C(F)(F)C(F)(F)C(F)(F)C(F)(F)C(F)(F)F`, the result was inactive.
The same measure, in the same setting: for `O=C(O)CCC(F)(C(F)(F)F)C(F)(F)F` the value was “inactive”.
For the compound `O=C(O)C(F)(F)C(F)(F)C(F)(F)C(F)(F)C(F)(F)C(F)(F)C(F)(F)C(F)(F)C(F)(F)C(F)(F)F`, the AC50 was 5.55 µM (active) and 5.18 µM (active).

Read-out in the next experiment: Intercellular Adhesion Molecule 1 (ICAM1), ICAM1 (gene 3383)
The experiment in a line: BSK_BF4T_ICAM1: BioMAP Diversity Plus: BF4T Assay for Intercellular Adhesion Molecule 1 (ICAM1) Biomarker Activity (AID 2284260). Particulars: primary human bronchial epithelial cells with fibroblasts. The method, boiled down:
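Co-culture of human bronchial epithelial cells and dermal fibroblasts exposed 24 h to chemical; cell-surface ICAM-1 quantified by ELISA. Parallel SRB total-protein staining assessed cytotoxicity; activity fitted relative to DMSO.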
Take `O=C(O)C(F)(F)C(F)(F)C(F)(F)C(F)(F)C(F)(F)C(F)(F)F`: the result was inactive.
On to `O=C(O)CCC(F)(C(F)(F)F)C(F)(F)F`, for which the outcome was inactive.
In the case of `O=C(O)C(F)(F)C(F)(F)C(F)(F)C(F)(F)C(F)(F)C(F)(F)C(F)(F)C(F)(F)C(F)(F)C(F)(F)F`, the AC50 was 5.15 µM (active) and 4.51 µM (active).

Read-out in a further experiment: CD90, THY1 (gene 7070)
The experiment in a line: BSK_BF4T_CD90: BioMAP Diversity Plus: BF4T Assay for CD90 Biomarker Activity (AID 2284262). Particulars: primary human bronchial epithelial cells with fibroblasts. The method, boiled down: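 Co-culture of human bronchial epithelial cells and dermal fibroblasts, 24 h compound exposure. Cell-surface CD90 measured by ELISA relative to DMSO; parallel SRB total-protein staining for cytotoxicity.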
As to `O=C(O)C(F)(F)C(F)(F)C(F)(F)C(F)(F)C(F)(F)C(F)(F)F`, the result was inactive.
The same measure, in the same setting: for `O=C(O)CCC(F)(C(F)(F)F)C(F)(F)F` the value was “inactive”.
On to `O=C(O)C(F)(F)C(F)(F)C(F)(F)C(F)(F)C(F)(F)C(F)(F)C(F)(F)C(F)(F)C(F)(F)C(F)(F)F`, for which the half-maximal activity concentration (AC50) was 4.83 µM (active) and the outcome was inactive.

Read-out in a further experiment: Interleukin-8 (IL8), CXCL8 (gene 3576)
The experiment in a line: BSK_BF4T_IL8: BioMAP Diversity Plus: BF4T Assay for Interleukin-8 (IL8) Biomarker Activity (AID 2284263). Particulars: primary human bronchial epithelial cells with fibroblasts. As to the method:
as §1, with “plate.BSK_BF4T_IL8” for “plate.BSK_BF4T_Eotaxin3”, “IL-8” for “Eotaxin-3”, “BSK_BF4T_IL8” for “BSK_BF4T_Eotaxin3”, “BSK_BF4T_IL8,” for “BSK_BF4T_Eotaxin3,”, “'interleukins'.” for “'chemotactic factor'.”
as §2
For the compound `O=C(O)C(F)(F)C(F)(F)C(F)(F)C(F)(F)C(F)(F)C(F)(F)F`, the result was inactive.
Same read-out and setting: for `O=C(O)CCC(F)(C(F)(F)F)C(F)(F)F` the value was “inactive”.
On to `O=C(O)C(F)(F)C(F)(F)C(F)(F)C(F)(F)C(F)(F)C(F)(F)C(F)(F)C(F)(F)C(F)(F)C(F)(F)F`, for which the half-maximal activity concentration (AC50) was 5.82 µM (active) and 5.74 µM (active).

Read-out in a further experiment: Interleukin-1 alpha (IL1a), IL1A (gene 3552)
The experiment in a line: BSK_BF4T_IL1a: BioMAP Diversity Plus: BF4T Assay for Interleukin-1 alpha (IL1a) Biomarker Activity (AID 2284264). Particulars: primary human bronchial epithelial cells with fibroblasts. As to the method:
as §1, with “plate.BSK_BF4T_IL1a” for “plate.BSK_BF4T_Eotaxin3”, “IL-1a” for “Eotaxin-3”, “BSK_BF4T_IL1a” for “BSK_BF4T_Eotaxin3”, “BSK_BF4T_IL1a,” for “BSK_BF4T_Eotaxin3,”, “'interleukins'.” for “'chemotactic factor'.”
as §2
On to `O=C(O)C(F)(F)C(F)(F)C(F)(F)C(F)(F)C(F)(F)C(F)(F)F`, for which the outcome was inactive.
Consider `O=C(O)CCC(F)(C(F)(F)F)C(F)(F)F`, for which the outcome was inactive.
As for `O=C(O)C(F)(F)C(F)(F)C(F)(F)C(F)(F)C(F)(F)C(F)(F)C(F)(F)C(F)(F)C(F)(F)C(F)(F)F`, the AC50 is 5.56 µM (active) and 6.17 µM (active).

Read-out in the next experiment: KRT18 (gene 3875)
Nature of the experiment: BSK_BF4T_Keratin818: BioMAP Diversity Plus: BF4T Assay for Keratin 818 Biomarker Activity (AID 2284266). Particulars: primary human bronchial epithelial cells with fibroblasts. As to the method:
as §1, with “plate.BSK_BF4T_Keratin818” for “plate.BSK_BF4T_Eotaxin3”, “Keratin 8/18” for “Eotaxin-3”, “BSK_BF4T_Keratin818” for “BSK_BF4T_Eotaxin3”, “BSK_BF4T_Keratin818,” for “BSK_BF4T_Eotaxin3,”, “'cell adhesion molecules'” for “'cytokine'”, “'keratin'.” for “'chemotactic factor'.”
as §2
With `O=C(O)C(F)(F)C(F)(F)C(F)(F)C(F)(F)C(F)(F)C(F)(F)F`, the result was inactive.
Turning to `O=C(O)CCC(F)(C(F)(F)F)C(F)(F)F`, the outcome was inactive.
As for `O=C(O)C(F)(F)C(F)(F)C(F)(F)C(F)(F)C(F)(F)C(F)(F)C(F)(F)C(F)(F)C(F)(F)C(F)(F)F`, the AC50 was 5.05 µM (active) and 5.17 µM (active).
